Assay results reported in the supplement of paper PMC10849652.
About 8,800 targets were measured; listed, in parts, are those with a hit and a random draw of the rest. About 0.5% of all pairs of compound and target were hits. Unmarked numbers belong to inactive results.

Key:
Assay in all cases: log2 fold change, soluble protein after heating vs DMSO (PISA); higher = thermal stabilisation; K562 lysate, 10 uM; active = over 0.2 and 3.5 SD of the protein, either way, in both replicates (recomputed)
nilotinib = compound: Cc1cn(-c2cc(NC(=O)c3ccc(C)c(Nc4nccc(-c5cccnc5)n4)c3)cc(C(F)(F)F)c2)cn1 [nilotinib]
Outline: (§1)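 A 30 min treatment with 10 μM compound was applied to crude K562 extract at 1 mg/mL protein in PBS pH 7.4 with 1 mM MgCl2. Heating for 3 min spanned 48°C-58°C, after which aliquots were pooled, adjusted to 0.5% NP-40 at 4°C and spun at 21,000xg for 90 min. TMTpro 16plex LC-MS/MS of the supernatant, with channel sums equalised, gave values recorded as log-two fold change in thermal stability against solvent controls, from duplicates.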

[1] = compound: Cc1nc(Nc2n[nH]c3c2CN(C(=O)N[C@H](CN(C)C)c2ccccc2)C3(C)C)c2sccc2n1
Outline: as §1

dasatinib = compound: Cc1nc(Nc2ncc(C(=O)Nc3c(C)cccc3Cl)s2)cc(N2CCN(CCO)CC2)n1 [dasatinib]
Outline: as §1

[2] = compound: Cc1ncc(-c2ccnc(Nc3ccc(S(C)(=O)=O)cc3)n2)n1C(C)C
Outline: as §1

[3] = compound: Cn1cc(-c2ccc3c(c2)CCN3C(=O)Cc2cccc(C(F)(F)F)c2)c2c(N)ncnc21
Outline: as §1

quisinostat = compound: Cn1cc(CNCC2CCN(c3ncc(C(=O)NO)cn3)CC2)c2ccccc21 [quisinostat]
Outline: as §1

tipifarnib = compound: Cn1cncc1[C@@](N)(c1ccc(Cl)cc1)c1ccc2c(c1)c(-c1cccc(Cl)c1)cc(=O)n2C [tipifarnib]
Outline: as §1

[4] = compound: NC(=O)Nc1cc(-c2cccc(F)c2)sc1C(=O)N[C@H]1CCCNC1
Outline: as §1

[5] = compound: NC(=O)c1cnc(N[C@@H]2CCCC[C@@H]2N)nc1Nc1cccc(-n2nccn2)c1
Outline: as §1

[6] = compound: NC1(c2ccc(-c3nc4ccn5c(=O)[nH]nc5c4cc3-c3ccccc3)cc2)CCC1
Outline: as §1

UniProt Q9Y4P1, sequence (Q9Y4P1 whole entry, looked up): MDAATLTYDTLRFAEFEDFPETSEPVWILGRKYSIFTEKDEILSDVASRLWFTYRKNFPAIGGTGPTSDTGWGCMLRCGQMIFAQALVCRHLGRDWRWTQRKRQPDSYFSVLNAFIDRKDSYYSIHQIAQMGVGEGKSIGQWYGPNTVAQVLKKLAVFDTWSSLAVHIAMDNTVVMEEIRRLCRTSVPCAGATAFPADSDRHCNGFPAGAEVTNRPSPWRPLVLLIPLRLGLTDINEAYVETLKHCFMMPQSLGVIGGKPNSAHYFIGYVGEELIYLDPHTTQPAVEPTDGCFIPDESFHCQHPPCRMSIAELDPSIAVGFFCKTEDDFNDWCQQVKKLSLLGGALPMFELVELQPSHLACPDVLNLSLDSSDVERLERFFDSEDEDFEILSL
UniProt Q9BRD0, sequence (Q9BRD0 whole entry, looked up): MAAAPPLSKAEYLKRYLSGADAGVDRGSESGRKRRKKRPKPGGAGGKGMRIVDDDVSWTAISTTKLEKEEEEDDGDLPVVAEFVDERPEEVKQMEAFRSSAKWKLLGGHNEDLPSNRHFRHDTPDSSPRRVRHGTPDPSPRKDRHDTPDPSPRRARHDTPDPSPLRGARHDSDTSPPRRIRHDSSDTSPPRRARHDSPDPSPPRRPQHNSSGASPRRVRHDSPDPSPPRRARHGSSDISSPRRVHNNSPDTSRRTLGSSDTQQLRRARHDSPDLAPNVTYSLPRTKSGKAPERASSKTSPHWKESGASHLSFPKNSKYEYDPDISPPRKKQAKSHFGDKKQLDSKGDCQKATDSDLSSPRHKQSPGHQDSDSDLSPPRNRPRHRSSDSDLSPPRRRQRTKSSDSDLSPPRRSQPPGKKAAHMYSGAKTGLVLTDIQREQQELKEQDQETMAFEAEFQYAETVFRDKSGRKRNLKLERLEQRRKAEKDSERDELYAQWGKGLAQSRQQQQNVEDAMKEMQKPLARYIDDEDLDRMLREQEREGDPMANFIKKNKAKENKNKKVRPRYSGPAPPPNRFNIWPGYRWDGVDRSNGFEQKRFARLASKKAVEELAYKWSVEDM
UniProt Q9NXV6, sequence (Q9NXV6 whole entry, looked up): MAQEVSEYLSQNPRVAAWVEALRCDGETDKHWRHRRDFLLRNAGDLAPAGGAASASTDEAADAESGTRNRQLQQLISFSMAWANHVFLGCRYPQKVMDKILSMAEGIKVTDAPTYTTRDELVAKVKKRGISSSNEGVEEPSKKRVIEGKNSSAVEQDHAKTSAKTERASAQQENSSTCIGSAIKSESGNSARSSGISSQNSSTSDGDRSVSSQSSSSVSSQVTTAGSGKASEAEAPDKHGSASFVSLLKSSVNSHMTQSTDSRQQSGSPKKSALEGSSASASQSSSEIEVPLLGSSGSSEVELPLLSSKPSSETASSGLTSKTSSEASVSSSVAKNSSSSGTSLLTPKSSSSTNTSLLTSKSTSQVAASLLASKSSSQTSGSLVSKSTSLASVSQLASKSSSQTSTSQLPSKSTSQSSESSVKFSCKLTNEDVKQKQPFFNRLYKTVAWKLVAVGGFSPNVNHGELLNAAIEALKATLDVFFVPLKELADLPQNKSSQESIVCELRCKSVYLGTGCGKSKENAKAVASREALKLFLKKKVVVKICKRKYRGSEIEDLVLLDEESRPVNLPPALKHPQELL
UniProt O75909, sequence (O75909 whole entry, looked up): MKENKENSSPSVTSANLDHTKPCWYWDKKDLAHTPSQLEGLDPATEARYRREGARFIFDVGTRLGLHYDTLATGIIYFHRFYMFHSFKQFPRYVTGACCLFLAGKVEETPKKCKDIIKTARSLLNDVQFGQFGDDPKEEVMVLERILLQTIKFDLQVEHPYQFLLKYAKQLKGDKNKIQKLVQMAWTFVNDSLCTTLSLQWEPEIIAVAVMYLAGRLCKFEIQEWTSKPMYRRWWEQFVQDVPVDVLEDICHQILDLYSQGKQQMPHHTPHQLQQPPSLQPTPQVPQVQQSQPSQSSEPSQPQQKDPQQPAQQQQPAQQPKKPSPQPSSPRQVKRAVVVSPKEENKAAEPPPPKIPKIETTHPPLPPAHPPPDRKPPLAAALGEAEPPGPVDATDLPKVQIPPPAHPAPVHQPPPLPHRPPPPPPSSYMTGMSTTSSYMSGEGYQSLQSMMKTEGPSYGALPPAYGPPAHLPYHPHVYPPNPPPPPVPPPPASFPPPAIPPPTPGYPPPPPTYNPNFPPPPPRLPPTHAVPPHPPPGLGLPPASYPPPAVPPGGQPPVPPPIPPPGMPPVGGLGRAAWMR
UniProt P50750, sequence (P50750 whole entry, looked up): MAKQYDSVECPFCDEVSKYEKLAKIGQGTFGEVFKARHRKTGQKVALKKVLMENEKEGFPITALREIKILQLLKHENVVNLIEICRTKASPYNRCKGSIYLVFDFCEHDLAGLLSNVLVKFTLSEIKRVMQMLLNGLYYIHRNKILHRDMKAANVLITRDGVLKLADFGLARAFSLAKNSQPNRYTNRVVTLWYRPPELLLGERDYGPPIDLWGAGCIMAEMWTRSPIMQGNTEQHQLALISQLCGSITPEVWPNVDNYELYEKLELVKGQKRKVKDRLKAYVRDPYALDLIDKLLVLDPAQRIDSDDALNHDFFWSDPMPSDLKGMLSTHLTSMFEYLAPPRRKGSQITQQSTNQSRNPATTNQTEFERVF
UniProt Q9H0Y0, sequence (Q9H0Y0 whole entry, looked up): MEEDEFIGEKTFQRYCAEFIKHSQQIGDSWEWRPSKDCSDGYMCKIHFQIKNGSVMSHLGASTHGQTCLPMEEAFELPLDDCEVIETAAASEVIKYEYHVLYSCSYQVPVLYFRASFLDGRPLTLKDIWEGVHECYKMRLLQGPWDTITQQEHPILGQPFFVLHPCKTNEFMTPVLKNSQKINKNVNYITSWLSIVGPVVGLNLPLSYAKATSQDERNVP
UniProt Q8IYX8, sequence (Q8IYX8 whole entry, looked up): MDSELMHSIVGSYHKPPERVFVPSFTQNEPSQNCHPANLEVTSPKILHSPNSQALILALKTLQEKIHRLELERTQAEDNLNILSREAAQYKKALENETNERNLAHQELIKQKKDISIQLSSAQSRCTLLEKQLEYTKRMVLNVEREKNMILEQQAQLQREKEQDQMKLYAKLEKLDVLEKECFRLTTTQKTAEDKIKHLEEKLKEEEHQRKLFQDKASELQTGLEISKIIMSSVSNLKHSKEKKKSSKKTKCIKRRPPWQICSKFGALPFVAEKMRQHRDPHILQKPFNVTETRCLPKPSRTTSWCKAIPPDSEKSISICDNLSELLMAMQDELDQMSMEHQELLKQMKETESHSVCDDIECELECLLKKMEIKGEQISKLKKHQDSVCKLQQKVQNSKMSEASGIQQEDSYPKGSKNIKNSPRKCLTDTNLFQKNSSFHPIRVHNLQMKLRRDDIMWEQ
UniProt Q8IWZ6, sequence (Q8IWZ6 whole entry, looked up): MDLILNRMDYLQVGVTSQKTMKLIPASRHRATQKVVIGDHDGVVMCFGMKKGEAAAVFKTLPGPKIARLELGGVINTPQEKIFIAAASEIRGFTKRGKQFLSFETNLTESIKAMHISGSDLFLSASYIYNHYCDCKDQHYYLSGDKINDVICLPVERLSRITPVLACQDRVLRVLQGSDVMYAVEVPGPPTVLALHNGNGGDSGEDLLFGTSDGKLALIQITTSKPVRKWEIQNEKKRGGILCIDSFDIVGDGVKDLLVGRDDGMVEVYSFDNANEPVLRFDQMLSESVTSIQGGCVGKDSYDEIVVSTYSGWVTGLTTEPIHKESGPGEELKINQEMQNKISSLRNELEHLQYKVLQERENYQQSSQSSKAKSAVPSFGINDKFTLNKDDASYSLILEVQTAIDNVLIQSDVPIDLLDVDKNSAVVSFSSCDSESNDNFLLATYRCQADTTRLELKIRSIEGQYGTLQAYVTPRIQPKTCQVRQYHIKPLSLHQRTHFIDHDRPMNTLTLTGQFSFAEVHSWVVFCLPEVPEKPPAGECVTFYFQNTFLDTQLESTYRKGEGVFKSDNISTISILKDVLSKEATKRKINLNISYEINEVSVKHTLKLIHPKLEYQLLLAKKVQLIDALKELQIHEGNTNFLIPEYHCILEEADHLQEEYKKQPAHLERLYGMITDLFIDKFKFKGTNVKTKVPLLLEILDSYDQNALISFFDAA
UniProt Q9NQS1, sequence (Q9NQS1 whole entry, looked up): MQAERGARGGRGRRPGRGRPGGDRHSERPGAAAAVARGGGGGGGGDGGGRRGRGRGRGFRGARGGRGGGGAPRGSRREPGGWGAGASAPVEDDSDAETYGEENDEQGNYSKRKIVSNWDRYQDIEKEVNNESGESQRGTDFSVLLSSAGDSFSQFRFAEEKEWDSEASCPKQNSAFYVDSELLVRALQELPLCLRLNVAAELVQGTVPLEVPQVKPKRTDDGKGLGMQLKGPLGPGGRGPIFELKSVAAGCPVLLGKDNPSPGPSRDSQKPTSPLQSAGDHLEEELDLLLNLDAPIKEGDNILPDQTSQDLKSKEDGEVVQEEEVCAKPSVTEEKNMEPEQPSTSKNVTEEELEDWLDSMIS
UniProt Q9H257, sequence (Q9H257 whole entry, looked up): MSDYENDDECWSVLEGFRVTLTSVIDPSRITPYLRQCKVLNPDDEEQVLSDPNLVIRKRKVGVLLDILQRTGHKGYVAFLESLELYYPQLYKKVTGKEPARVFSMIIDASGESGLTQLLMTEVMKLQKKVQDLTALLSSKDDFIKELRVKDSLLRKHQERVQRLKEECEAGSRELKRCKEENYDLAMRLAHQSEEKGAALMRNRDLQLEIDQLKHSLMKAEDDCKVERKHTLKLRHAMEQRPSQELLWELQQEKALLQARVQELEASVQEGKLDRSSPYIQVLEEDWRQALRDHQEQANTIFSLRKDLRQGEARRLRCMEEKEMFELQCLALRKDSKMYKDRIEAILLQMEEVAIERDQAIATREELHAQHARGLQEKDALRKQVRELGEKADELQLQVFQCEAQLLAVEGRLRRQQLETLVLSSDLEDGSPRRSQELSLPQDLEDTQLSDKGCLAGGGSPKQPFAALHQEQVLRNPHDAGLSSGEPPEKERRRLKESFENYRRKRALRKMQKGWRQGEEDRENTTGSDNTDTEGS
UniProt Q8TCD1, sequence (Q8TCD1 whole entry, looked up): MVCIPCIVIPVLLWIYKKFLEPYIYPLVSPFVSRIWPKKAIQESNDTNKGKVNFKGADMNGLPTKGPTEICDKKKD

Row | Target | log2 fold change (nilotinib) | log2 fold change [1] | log2 fold change (dasatinib) | log2 fold change [2] | log2 fold change [3] | log2 fold change (quisinostat) | log2 fold change (tipifarnib) | log2 fold change [4] | log2 fold change [5] | log2 fold change [6]
1 | CHD5 (UniProt Q8TDI0) | -0.007 | 0.021 | 0.038 | -0.022 | 0.007 | -0.082 | 0.005 | 0.02 | -0.019 | 0.01
2 | CCNK isoform 4 (UniProt O75909) | 0.011 | -0.03 | -0.051 | -0.009 | 0.003 | 0.009 | -0.004 | -0.006 | -0.005 | -0.011
3 | CEP152 (UniProt O94986) | -0.058 | 0.108 | 0.012 | -0.014 | -0.017 | -0.413 (active) | 0.02 | 0.058 | – | 0.112
4 | CCDC25 (UniProt Q86WR0) | 0.016 | -0.023 | -0.043 | -0.021 | -0.013 | -0.039 | 0.002 | 0 | 0.024 | -0.031
5 | CARD9 (UniProt Q9H257) | 0.047 | -0.037 | -0.017 | 0.028 | 0 | -0.032 | -0.035 | 0.005 | 0.034 | -0.007
6 | C1orf112 (UniProt Q9NSG2) | 0.089 | -0.015 | -0.102 | 0.017 | 0.05 | -0.1 | -0.046 | 0.036 | -0.03 | -0.007
7 | CHD4, A0A2R8Y521 | -0.125 | -0.088 | -0.09 | -0.156 | -0.247 | – | 0.391 | – | -0.174 | –
8 | BAHCC1 (UniProt Q9P281) | -0.191 | 0.019 | -0.144 | -0.141 | -0.039 | -0.328 | 0.031 | -0.053 | 0.021 | 0.07
9 | C15orf39 (UniProt Q6ZRI6) | 0.074 | -0.006 | -0.059 | 0.019 | 0.034 | -0.017 | -0.015 | 0.053 | – | 0.184
10 | CDK11B (UniProt P21127) | -0.006 | -0.015 | -0.028 | 0.087 | 0.068 | -0.023 | 0.01 | 0.018 | 0.009 | -0.018
11 | CHAF1A (UniProt Q13111) | -0.027 | 0.032 | -0.068 | 0.008 | -0.032 | -0.053 | 0.019 | -0.001 | -0.031 | 0.036
12 | C3orf33 (UniProt Q6P1S2) | -0.105 | -0.15 | -0.013 | 0.009 | -0.072 | -0.14 | 0.007 | 0.274 | 0.094 | 0.123
13 | CAMLG (UniProt P49069) | 0.048 | -0.082 | 0.017 | -0.069 | 0.064 | 0.01 | -0.084 | 0.005 | -0.009 | 0.046
14 | CARD11 (UniProt Q9BXL7) | -0.047 | 0.04 | -0.053 | 0.043 | 0.004 | -0.031 | -0.015 | 0.025 | 0.048 | 0.009
15 | BUD13 (UniProt Q9BRD0) | -0.036 | 0.111 | -0.094 | 0 | 0.019 | -0.044 | 0.028 | -0.014 | – | -0.019
16 | ATG4B (UniProt Q9Y4P1) | 0.045 | 0.001 | -0.049 | 0.008 | 0.044 | -0.055 | -0.019 | 0.024 | -0.05 | 0.005
17 | BMS1 (UniProt Q14692) | 0.024 | 0.024 | -0.02 | -0.045 | -0.01 | -0.097 | 0 | 0.006 | 0.015 | -0.019
18 | CDK5RAP1 (UniProt Q96SZ6) | -0.007 | 0.002 | 0.037 | 0.019 | 0.011 | 0.049 | -0.002 | -0.004 | – | -0.013

Row | Target | log2 fold change (nilotinib) | log2 fold change [1] | log2 fold change (dasatinib) | log2 fold change [2] | log2 fold change [3] | log2 fold change (quisinostat) | log2 fold change (tipifarnib) | log2 fold change [4] | log2 fold change [5] | log2 fold change [6]
19 | AURKAIP1 (UniProt Q9NWT8) | -0.072 | -0.019 | 0 | 0 | -0.058 | -0.02 | -0.041 | 0.055 | 0.042 | -0.071
20 | BRD2 isoform 2 (UniProt P25440) | 0.012 | 0.15 | 0.011 | -0.024 | -0.048 | -0.028 | -0.035 | 0.028 | -0.161 | -0.064
21 | BBS7 (UniProt Q8IWZ6) | -0.039 | 0.065 | -0.061 | -0.03 | 0.489 (active) | 0.06 | -0.133 | -0.044 | – | 0.14
22 | CDK9 isoform 2 (UniProt P50750) | -0.035 | 0.255 | 0.003 | 0.403 (active) | -0.007 | -0.028 | -0.016 | 0.009 | 0.078 | -0.04
23 | CHD9 (UniProt Q3L8U1) | 0.209 | 0.125 | -0.124 | -0.279 | -0.109 | -0.029 | -0.017 | 0 | – | 0.032
24 | CDC42BPA isoform 6 (UniProt Q5VT25) | -0.01 | 0.003 | 0.012 | 0.013 | 0.048 | 0.025 | 0 | 0.004 | -0.002 | 0.024
25 | CEP57L1 (UniProt Q8IYX8) | 0.246 | -0.129 | 0 | -0.014 | 0.34 | -0.101 | -0.015 | 0.041 | – | 0.031
26 | ATG10 (UniProt Q9H0Y0) | -0.064 | 0.026 | 0.043 | -0.16 | -0.068 | 0.015 | 0.125 | -0.01 | – | 0.016
27 | CCND3 (UniProt P30281) | -0.061 | -0.015 | -0.08 | 0.042 | 0.137 | -0.05 | -0.062 | -0.003 | – | -0.057
28 | CFDP1 (UniProt Q9UEE9) | -0.008 | 0.051 | 0.029 | 0.035 | 0.009 | -0.102 | 0.013 | -0.038 | -0.013 | -0.026
29 | CEP120 (UniProt Q8N960) | 0.524 (active) | -0.186 | 0 | -0.251 | -0.001 | -0.067 | 0.16 | 0.013 | 0.024 | -0.151
30 | CELF1 isoform 4 (UniProt Q92879) | -0.022 | 0.042 | -0.025 | 0 | 0 | 0.021 | -0.013 | 0.037 | 0.033 | 0.067
31 | CD80 (UniProt P33681) | 0.259 | -0.065 | -0.015 | -0.333 | 0.039 | 0.025 | 0.023 | -0.002 | 0.086 | -0.03
32 | BCR (UniProt P11274) | 0.108 | 0.021 | 0.043 | -0.017 | -0.018 | -0.044 | -0.015 | – | 0.028 | 0.016
33 | AVEN (UniProt Q9NQS1) | -0.014 | 0.068 | 0.01 | 0.025 | -0.08 | -0.042 | -0.188 | 0.038 | – | 0.154
34 | C18orf32 (UniProt Q8TCD1) | 0.058 | -0.078 | -0.026 | 0.072 | 0.167 | 0.027 | 0.093 | -0.11 | -0.084 | 0.062
35 | CDK17 isoform 2 (UniProt Q00537) | 0.061 | 0.117 | -0.068 | 0.096 | 0.011 | -0.069 | -0.423 | -0.057 | – | 0.068
36 | CDKN2AIP (UniProt Q9NXV6) | 0.002 | -0.023 | -0.004 | -0.008 | -0.014 | -0.031 | 0.005 | 0.008 | -0.01 | 0.001
